In the library only some 2.8% were active in any assay of this set; here they are far more common.
POLH inh: blocks human DNA polymerase eta activity; Q9Y253; recombinant Pol eta, fluorescent DNA replication assay; Potency, µM (titrated, usually from 114 µM), for inactives: top-dose activity change, negative = inhibition, actives largely listed as inhibitors; 390,000 compounds, 1.2% hits; AID 588591; also: potency is read from the fitted curve at half-maximal effect; % is scaled to controls: 0 for no effect and ±100 for the full control effect
Target sequence (Q9Y253 whole entry, looked up): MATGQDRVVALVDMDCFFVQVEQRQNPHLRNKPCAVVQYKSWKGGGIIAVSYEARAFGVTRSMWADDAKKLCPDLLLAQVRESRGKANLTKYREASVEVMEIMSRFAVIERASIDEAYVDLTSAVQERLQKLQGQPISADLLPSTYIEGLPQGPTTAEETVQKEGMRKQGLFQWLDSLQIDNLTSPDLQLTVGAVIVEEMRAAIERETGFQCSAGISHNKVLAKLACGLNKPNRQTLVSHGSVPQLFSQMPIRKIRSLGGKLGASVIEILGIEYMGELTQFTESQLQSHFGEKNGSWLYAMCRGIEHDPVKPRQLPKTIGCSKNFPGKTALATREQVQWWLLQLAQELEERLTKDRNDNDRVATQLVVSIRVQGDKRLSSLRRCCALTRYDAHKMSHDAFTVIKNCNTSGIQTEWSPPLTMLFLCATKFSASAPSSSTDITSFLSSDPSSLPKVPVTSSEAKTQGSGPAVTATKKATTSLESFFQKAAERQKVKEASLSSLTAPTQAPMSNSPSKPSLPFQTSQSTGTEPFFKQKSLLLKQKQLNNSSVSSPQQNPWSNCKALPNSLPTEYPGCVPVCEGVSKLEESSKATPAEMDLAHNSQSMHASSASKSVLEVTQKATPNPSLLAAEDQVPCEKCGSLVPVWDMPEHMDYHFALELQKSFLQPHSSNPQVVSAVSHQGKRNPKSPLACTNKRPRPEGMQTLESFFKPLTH
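Pol eta at 10 nM preincubated with compounds 15 min at room temperature; reaction started with fluorescent substrate (50 nM final) and read kinetically at 0 and 10 min.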
Pol beta inh: blocks human DNA polymerase beta activity; Potency, µM (top dose mostly 114 µM), inactives show top-dose activity change, negative = inhibition, hits mostly inhibitors; P06746; 340,000 compounds, 1.3% hits; Pol beta primer extension/strand displacement, fluorescence kinetic; also: potency is read from the fitted curve at half-maximal effect; % is scaled to controls: 0 for no effect and ±100 for the full control effect
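Human Pol beta at 10 nM; strand-displacement substrate 50 nM final. Compound exposure 15 min at room temperature before start, reaction 10 min at room temperature.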
PI5P4Ka inh: inhibitors of human PI5P4K alpha; PI5P4Kalpha enzyme, ADP-Glo luminescence, 60 min; stronger effect = lower value; max response, %; 330,000 compounds, 1.2% hits; AID 652105; active = max response of -50% or lower; inconclusive = between -30% and -50%; inactive = -30% or higher; also: value at the top dose of about 77 µM; % is scaled to controls: 0 for no effect and ±100 for the full control effect
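PI5P4Kalpha ADP-Glo assay; 5 microM ATP final; 60 min RT reaction; HEPES pH 7.4/EGTA/CHAPS, 5% DMSO; controls lacking substrate or enzyme; luminescent end-point.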
POLK inh: DNA polymerase kappa (human) inhibition; Q9UBT6; purified Pol kappa, fluorescent DNA synthesis assay, 10 min; Potency, µM (titrated, usually from 107 µM), for the others: at the top dose activity, negative = inhibition, most hits filed as inhibitors; 400,000 compounds, 0.53% hits; also: potency is read from the fitted curve at half-maximal effect; % is scaled to controls: 0 for no effect and ±100 for the full control effect
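Readout: fluorescence, taken kinetically at 0 and 10 min. Conditions: 10 nM Pol kappa, 15 min RT compound preincubation, 50 nM substrate final. Controls: enzyme-free buffer wells.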
WRN helicase inh: blocks human WRN helicase; Q14191; WRN helicase unwinding, fluorescent forked duplex, kinetic; Potency, µM (highest dose often 114 µM), inactives show at the highest dose activity change, negative = inhibition, most hits filed as inhibitors; 360,000 compounds, 0.46% hits; also: potency is read from the fitted curve at half-maximal effect; % is scaled to controls: 0 for no effect and ±100 for the full control effect; nearly all actives have a fitted effect of over 55% in size
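Enzyme (20 nM final) and test compound sit together 15 min at room temperature before substrate addition. Substrate is a single-forked duplex oligonucleotide (100 nM) labelled with fluorophore and quencher, with 2 mM ATP; helicase unwinding raises red fluorescence, read kinetically.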
Pol iota inh: DNA polymerase iota (human) inhibition; 390,000 compounds, 1% hits; Pol iota fluorescent replication assay, 10 min; Q9UNA4; Potency, µM (series often up to 115 µM), without a hit: at the highest dose activity, negative = inhibition, actives largely listed as inhibitors; AID 588590; also: potency is read from the fitted curve at half-maximal effect
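Fluorescent replication assay read twice, at 0 min and 10 min after adding 50 nM (final) substrate. Enzyme (10 nM) and compounds were first incubated 15 min at room temperature; enzyme-free buffer wells were negative controls.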
* marks the source's active call; other numbers are inactive results; ? = inconclusive; · = no result given; [ ] = another dose, or the depositor's remark. Unless noted, calls follow the shape of the dose curve; as a rule, active = well fitted curve in the direction sought with a large enough effect; inconclusive = small, poorly fitted or top-dose-only effect, or another doubt; inactive = no such curve, though single readings can be large; an effect the other way counts as inactive or inconclusive.

SMILES | POLH inh | Pol beta inh | PI5P4Ka inh | POLK inh | WRN helicase inh | Pol iota inh
Cc1sc2ccccc2[n+]1CCC[n+]1c(C)sc2ccccc21 | · | · | · | -19% | · | ?
COc1ccc(C(=O)O)cc1NC(=S)NC(=O)c1ccc(-c2ccc(Cl)cc2)o1 | 20µM* | -2% | -15 | -16% | -5%[11.6 µM] | ?
Cc1c(C(=O)N2CCC(C)CC2)c(S(=O)(=O)N2CCN(c3cccc(Cl)c3)CC2)c(C)n1C | 5% | -13% | · | -10%[60.1 µM] | · | 3%
COc1ccc2[nH]c(=O)c(-c3nnn(-c4ccccc4)n3)cc2c1 | -12% | 2% | -14 | 15% | 5% | 18%
O=C(N/N=C/c1ccncc1)c1ccc(-n2cccc2)cc1 | -9% | 40µM* | -20 | -2% | 3% | 79µM*
CCCCCCC1/C(=N\NC(=O)c2ccccc2)CCC1C(=O)OC (centres undefined) | -12% | 25% | 5 | 13% | 4% | -2%
Cc1ccc(C(=O)CSc2nnc(-c3ccccc3N)n2C)cc1 | -7% | 6% | 2 | -12% | 10% | 35%
COC(=O)C1=C(C)N(Cc2ccccc2)C(=O)/C1=C\c1ccco1 | -21% | -30% | -10 | ? | -9%[11.6 µM] | 50µM*
CCOC(=O)N1CCC(NC(=O)c2cnn(-c3cccc(F)c3)c2-n2cccc2)CC1 | -14% | 19% | · | 24% | · | 16%
COc1cc(NC(=O)c2cc3ccccc3cc2O)c(OC)cc1Cl | -1% | -19% | -5 | 7% | -5% | -6%
CC(=O)N1CCN(/[N+]([O-])=N/Oc2ccc([N+](=O)[O-])cc2[N+](=O)[O-])CC1 | · | · | · | 6% | · | ?
CC(=O)c1ccc(-c2cnc3c(NC=O)cc(-c4cccc(C(=O)N(C)C)c4)cn23)cc1 | · | · | -59* | · | 28% | ·
Cc1[nH]c2ccccc2c1N=Nc1cccc(C(=O)O)c1 | -12% | 5% | -19 | -3% | ? | 5%
Cc1c(C(=O)O)cccc1-c1ccc(/C=N/Nc2ccc(Br)cc2)o1 | 22µM* | ? | -24 | -35% | ? | ?
CCOC(=O)C1(C)CCN1C(=O)c1ccc(SC(F)(F)F)cc1 (centres undefined) | · | · | 0 | · | -4% | ·
O=C(COC(=O)Cc1ccc(Cl)c(Cl)c1)NCc1ccco1 | -8% | · | 0 | -6% | 2% | 13%
O=C(CSCCSCC(=O)c1ccco1)c1ccco1 | · | 28µM* | · | · | · | ·
Cc1ccc(NC(=O)c2nc[nH]c2C(=O)N2CCOCC2)c(C(=O)c2ccccc2)c1 | -5% | ? | ? | -14% | -8% | 79µM*
CCOC(=O)c1sc(NC(=O)c2nc3nc(C)cc(C(F)F)n3n2)c(C(=O)OC(C)C)c1C | 89µM* | -10% | · | -20% | · | -17%
CCOC(=O)c1c(C)[nH]c(C)c1S(=O)(=O)N1CCCC(C(=O)Nc2ccccc2OCC)C1 (centres undefined) | -4% | -3% | · | -6% | · | -7%
Cc1cccc(/C=N/n2c(-c3cc(-c4ccccc4)n[nH]3)n[nH]c2=S)c1 | -4% | 56µM* | -14 | -4% | -11% | 4%
Cc1cc(C)n(-c2ccc(Oc3ccccc3)c(S(=O)(=O)O)c2)n1 | 50µM* | ? | -10 | -30% | ? | 23%
O=C(C(=O)N1CCN(C(=O)c2ccco2)CC1)c1ccccc1 | · | · | -1 | · | 7% | ·
O=C(c1ccccc1)N1CCN(C(=O)c2nn3c(C(F)(F)F)cc(-c4ccccc4)nc3c2Br)CC1 | -14% | 11% | 3 | 7% | 1% | 46%
CCOC(=O)[C@]12CCCC=C1N(Cc1cccc3ccccc13)C(=O)[C@H](CC(=O)NCc1ccc(C)o1)C2 | · | · | -19 | · | -9% | ·
Cc1nc2nc(C)n(-c3ccccc3)c2s1 | 14µM* | -1% | ? | -6% | -6% | ?
COCCCNC(=O)C[C@H]1C[C@H](C(=O)N(C(C)C)C(C)C)[C@@]2(C)c3[nH]c4cc(-c5ccco5)ccc4c3CCN2C1=O | -15% | · | ? | 2% | -8% | ?
COc1ccc(NC(=O)c2ccc(Cl)nc2)cc1S(=O)(=O)N1CCOCC1 | -13% | · | -5 | -14% | 0% | ?

Screens as filed in PubChem BioAssay.
